Laboratory results as given in PubChem BioAssay (EPA / NIEHS).
Calls of active or inactive are those of the source. How the source made its calls: active means hit-call score of the fitted dose curve at least 0.9, where 1 is the maximum; inactive means score below 0.9.

These compounds were tested on Tumor necrosis factor receptor superfamily member 6 (Homo sapiens) (UniProt P25445) (assay: LTEA_HepaRG_FAS: Life Technologies and Expression Analysis (LTEA) Assay for Fas cell surface death receptor (FAS) using HepaRG (AID 2283447)). Conditions: mRNA level, 48 h; actives raise or lower the signal.
How it was run: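 Differentiated HepaRG cells in serum-free induction medium were exposed 48 h to 8 half-log concentrations up to 100 uM in 0.5% DMSO, in duplicate. FAS mRNA was measured by qRT-PCR normalised to ACTB, GAPDH and POLR2A; bidirectional fit versus DMSO.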
In the case of `CCCCCCCCCCCCCCCC`, the outcome is reported as “inactive”. `CC1=C(/C=C/C(C)=C/C=C/C(C)=C/CO)C(C)(C)CCC1` was tested, and the outcome was “inactive”. `O=c1c(O)c(-c2ccc(O)c(O)c2)oc2cc(O)cc(O)c12` was tested, and the outcome was “inactive”. For `COc1cc(S(=O)(=O)O)c(C)cc1N=Nc1c(O)ccc2cc(S(=O)(=O)O)ccc12`, the outcome was “inactive”. With `NCCO` the outcome was “inactive”. For `CCc1c(C(=O)NN2CCCCC2)nn(-c2ccc(Cl)cc2Cl)c1-c1ccc(Br)cc1`, the AC50 was 50 µM (active). For `CCOC(=O)C(C)(C)Oc1ccc(Cl)cc1`, the outcome was “inactive”. With `Clc1cc(Cl)c(Cl)cc1Cl` the outcome was “inactive”. For `CCCCCCCCCCO`, the outcome was “inactive”. For `Cc1cccc([N+](=O)[O-])c1C`, the outcome was “inactive”. For `CCCCCCOCCO`, the outcome was “inactive”. In the case of `CNC(=O)[C@H]1O[C@@H](n2cnc3c(NCc4cc(Cl)ccc4OCc4cc(C)no4)ncnc32)[C@H](O)[C@@H]1N`, the outcome is reported as “inactive”. `CCCCOC(=O)CCCCCCCCC(=O)OCCCC` was tested, and the outcome was “inactive”. `Cc1ccccc1Cl` was tested, and the outcome was “inactive”. `C=CCOC(=O)c1ccccc1C(=O)OCC=C` was tested, and the outcome was “inactive”. With `CN1CCCC1=O` the outcome was “inactive”. In the case of `Cc1cccc(C)c1O`, the outcome is reported as “inactive”. In the case of `Cc1ccc2ncccc2c1`, the outcome is reported as “inactive”. In the case of `O=C(O)CCCCC(=O)O`, the outcome is reported as “inactive”. `CCCc1cc(=O)[nH]c(=S)[nH]1` was tested, and the outcome was “inactive”. In the case of `CCCCc1ccc2c(n1)[C@@H](c1ccc(OC)cc1C[C@H](C)C(=O)O)[C@H](C(=O)O)[C@H]2c1ccc2c(c1)OCO2`, the outcome is reported as “inactive”. In the case of `O=[N+]([O-])C(CO)(CO)CO`, the outcome is reported as “inactive”. In the case of `COc1cc(C=O)ccc1O`, the outcome is reported as “inactive”. For `CCCCCCCCCCCCCCCCCC(=O)O`, the outcome was “inactive”. For `C[Si]1(C)O[Si](C)(C)O[Si](C)(C)O[Si](C)(C)O1`, the outcome was “inactive”. `CCCCCCCCCCC` was tested, and the outcome was “inactive”. In the case of `NCC1(Cc2noc(=O)[nH]2)CCCCC1`, the outcome is reported as “inactive”. `Nc1nc(N)c2nc(CNc3ccc(C(=O)N[C@@H](CCC(=O)O)C(=O)O)cc3)cnc2n1` was tested, and the outcome was “inactive”. `CN[C@H]1CC[C@@H](c2ccc(Cl)c(Cl)c2)c2ccc(S(N)(=O)=O)cc21` was tested, and the outcome was “inactive”.

These compounds were tested on Fatty acid synthase (Homo sapiens) (UniProt P49327) (assay: LTEA_HepaRG_FASN: Life Technologies and Expression Analysis (LTEA) Assay for Fatty Acid Synthase (FASN) using HepaRG (AID 2283448;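 on AC50: differentiated human HepaRG liver cells in serum-free induction medium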)). Conditions: mRNA level, 48 h; actives raise or lower the signal.
Sequence of Fatty acid synthase (Homo sapiens) (P49327 whole entry, looked up): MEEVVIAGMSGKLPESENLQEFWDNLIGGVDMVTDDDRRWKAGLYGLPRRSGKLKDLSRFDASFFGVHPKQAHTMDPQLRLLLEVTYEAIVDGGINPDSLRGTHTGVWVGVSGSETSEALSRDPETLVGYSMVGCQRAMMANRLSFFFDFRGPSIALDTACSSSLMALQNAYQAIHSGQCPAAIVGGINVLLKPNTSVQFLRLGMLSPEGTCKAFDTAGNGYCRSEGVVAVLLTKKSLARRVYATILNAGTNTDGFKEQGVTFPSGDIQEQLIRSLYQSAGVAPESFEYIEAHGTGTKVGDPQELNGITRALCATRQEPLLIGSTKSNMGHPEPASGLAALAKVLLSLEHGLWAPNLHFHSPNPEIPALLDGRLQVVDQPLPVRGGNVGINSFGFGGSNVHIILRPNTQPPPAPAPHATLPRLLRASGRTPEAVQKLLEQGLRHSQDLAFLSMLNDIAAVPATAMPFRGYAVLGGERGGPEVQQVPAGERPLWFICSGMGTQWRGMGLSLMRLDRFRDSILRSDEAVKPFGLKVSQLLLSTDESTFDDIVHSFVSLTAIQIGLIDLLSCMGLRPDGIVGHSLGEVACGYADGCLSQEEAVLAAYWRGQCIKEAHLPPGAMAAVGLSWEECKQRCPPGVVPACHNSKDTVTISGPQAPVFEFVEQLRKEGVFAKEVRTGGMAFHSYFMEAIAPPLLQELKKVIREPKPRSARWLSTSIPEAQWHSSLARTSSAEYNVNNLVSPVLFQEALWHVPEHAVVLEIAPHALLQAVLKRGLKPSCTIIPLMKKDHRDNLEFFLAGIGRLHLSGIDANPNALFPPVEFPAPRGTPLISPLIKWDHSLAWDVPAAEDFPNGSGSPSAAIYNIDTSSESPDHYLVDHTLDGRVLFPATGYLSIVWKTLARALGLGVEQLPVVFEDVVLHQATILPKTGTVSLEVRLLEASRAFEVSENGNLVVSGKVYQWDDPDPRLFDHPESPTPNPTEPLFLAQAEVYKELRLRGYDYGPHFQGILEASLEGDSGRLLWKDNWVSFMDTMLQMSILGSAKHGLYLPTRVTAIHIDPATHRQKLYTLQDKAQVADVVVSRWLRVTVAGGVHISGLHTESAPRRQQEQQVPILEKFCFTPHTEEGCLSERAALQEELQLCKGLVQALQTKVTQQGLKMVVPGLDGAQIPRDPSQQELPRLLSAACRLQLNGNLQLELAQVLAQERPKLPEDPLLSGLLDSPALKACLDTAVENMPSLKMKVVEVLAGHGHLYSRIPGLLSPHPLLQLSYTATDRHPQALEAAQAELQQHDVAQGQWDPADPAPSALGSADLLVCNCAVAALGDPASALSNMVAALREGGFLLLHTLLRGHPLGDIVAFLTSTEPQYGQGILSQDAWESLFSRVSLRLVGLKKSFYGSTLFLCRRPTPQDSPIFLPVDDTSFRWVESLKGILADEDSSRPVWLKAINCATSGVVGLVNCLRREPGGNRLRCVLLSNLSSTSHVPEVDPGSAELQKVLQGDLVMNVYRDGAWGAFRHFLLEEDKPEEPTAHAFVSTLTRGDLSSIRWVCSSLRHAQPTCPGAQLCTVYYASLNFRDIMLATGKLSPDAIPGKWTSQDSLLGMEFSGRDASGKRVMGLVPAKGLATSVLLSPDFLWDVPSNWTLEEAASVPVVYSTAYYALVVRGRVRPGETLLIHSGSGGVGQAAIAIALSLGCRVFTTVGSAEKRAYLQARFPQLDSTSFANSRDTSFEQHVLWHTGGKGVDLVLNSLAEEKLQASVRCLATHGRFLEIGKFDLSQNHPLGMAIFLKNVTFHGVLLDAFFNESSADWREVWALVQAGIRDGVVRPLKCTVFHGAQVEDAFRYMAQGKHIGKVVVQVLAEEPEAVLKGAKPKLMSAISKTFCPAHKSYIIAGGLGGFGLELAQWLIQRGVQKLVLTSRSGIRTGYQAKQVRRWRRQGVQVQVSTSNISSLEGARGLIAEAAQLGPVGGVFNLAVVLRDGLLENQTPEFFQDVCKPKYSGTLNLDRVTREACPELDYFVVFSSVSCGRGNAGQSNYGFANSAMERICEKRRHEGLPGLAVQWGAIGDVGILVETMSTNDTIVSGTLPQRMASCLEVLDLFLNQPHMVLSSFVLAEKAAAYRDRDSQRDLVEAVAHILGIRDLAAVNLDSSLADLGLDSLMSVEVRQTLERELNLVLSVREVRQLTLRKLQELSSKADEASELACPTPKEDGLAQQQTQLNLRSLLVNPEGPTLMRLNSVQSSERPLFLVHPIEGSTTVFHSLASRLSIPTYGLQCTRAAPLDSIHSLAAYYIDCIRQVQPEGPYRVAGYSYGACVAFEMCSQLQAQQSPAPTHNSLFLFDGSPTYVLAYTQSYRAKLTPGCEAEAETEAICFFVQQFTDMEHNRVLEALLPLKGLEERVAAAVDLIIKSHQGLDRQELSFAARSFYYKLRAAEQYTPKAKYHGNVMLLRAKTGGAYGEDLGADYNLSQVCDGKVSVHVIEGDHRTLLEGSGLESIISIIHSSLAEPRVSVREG
How it was run: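 Transcript-level assay: HepaRG liver cells are treated for 48 h across an eight-point range topping at 100 uM, and FASN mRNA, normalized to three housekeeping genes, is compared with DMSO controls in both directions.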
In the case of `CCCCCCCCCCCCCCCC`, the outcome is reported as “inactive”. In the case of `CC1=C(/C=C/C(C)=C/C=C/C(C)=C/CO)C(C)(C)CCC1`, the outcome is reported as “inactive”. `O=c1c(O)c(-c2ccc(O)c(O)c2)oc2cc(O)cc(O)c12` was tested, and the outcome was “inactive”. `COc1cc(S(=O)(=O)O)c(C)cc1N=Nc1c(O)ccc2cc(S(=O)(=O)O)ccc12` was tested, and the outcome was “inactive”. `NCCO` was tested, and the outcome was “inactive”. With `CCc1c(C(=O)NN2CCCCC2)nn(-c2ccc(Cl)cc2Cl)c1-c1ccc(Br)cc1` the AC50 was 82.7 µM (active). With `CCOC(=O)C(C)(C)Oc1ccc(Cl)cc1` the outcome was “inactive”. For `Clc1cc(Cl)c(Cl)cc1Cl`, the outcome was “inactive”. With `CCCCCCCCCCO` the outcome was “inactive”. In the case of `Cc1cccc([N+](=O)[O-])c1C`, the outcome is reported as “inactive”. In the case of `CCCCCCOCCO`, the outcome is reported as “inactive”. For `CNC(=O)[C@H]1O[C@@H](n2cnc3c(NCc4cc(Cl)ccc4OCc4cc(C)no4)ncnc32)[C@H](O)[C@@H]1N`, the outcome was “inactive”. With `CCCCOC(=O)CCCCCCCCC(=O)OCCCC` the outcome was “inactive”. `Cc1ccccc1Cl` was tested, and the outcome was “inactive”. In the case of `C=CCOC(=O)c1ccccc1C(=O)OCC=C`, the outcome is reported as “inactive”. For `CN1CCCC1=O`, the outcome was “inactive”. `Cc1cccc(C)c1O` was tested, and the outcome was “inactive”. For `Cc1ccc2ncccc2c1`, the outcome was “inactive”. In the case of `O=C(O)CCCCC(=O)O`, the outcome is reported as “inactive”. For `CCCc1cc(=O)[nH]c(=S)[nH]1`, the outcome was “inactive”. In the case of `CCCCc1ccc2c(n1)[C@@H](c1ccc(OC)cc1C[C@H](C)C(=O)O)[C@H](C(=O)O)[C@H]2c1ccc2c(c1)OCO2`, the outcome is reported as “inactive”. For `O=[N+]([O-])C(CO)(CO)CO`, the outcome was “inactive”. For `COc1cc(C=O)ccc1O`, the outcome was “inactive”. For `CCCCCCCCCCCCCCCCCC(=O)O`, the outcome was “inactive”. In the case of `C[Si]1(C)O[Si](C)(C)O[Si](C)(C)O[Si](C)(C)O1`, the outcome is reported as “inactive”. In the case of `CCCCCCCCCCC`, the outcome is reported as “inactive”. For `NCC1(Cc2noc(=O)[nH]2)CCCCC1`, the outcome was “inactive”. With `Nc1nc(N)c2nc(CNc3ccc(C(=O)N[C@@H](CCC(=O)O)C(=O)O)cc3)cnc2n1` the AC50 was 0.0999 µM (active). For `CN[C@H]1CC[C@@H](c2ccc(Cl)c(Cl)c2)c2ccc(S(N)(=O)=O)cc21`, the outcome was “inactive”.
